{"source": "PubChem BioAssay AID2284114", "about": "(EPA ToxCast)", "note": "Activity calls are given as the source filed them. Rule for the calls: active = hit-call score of the fitted dose curve at least 0.9, where 1 is the maximum; inactive = score below 0.9.", "data": [{"target": "human MSK1 (RPS6KA5) AGC Kinase, RPS6KA5 (gene 9252) (UniProt O75582)", "sequence (O75582 whole entry, looked up)": "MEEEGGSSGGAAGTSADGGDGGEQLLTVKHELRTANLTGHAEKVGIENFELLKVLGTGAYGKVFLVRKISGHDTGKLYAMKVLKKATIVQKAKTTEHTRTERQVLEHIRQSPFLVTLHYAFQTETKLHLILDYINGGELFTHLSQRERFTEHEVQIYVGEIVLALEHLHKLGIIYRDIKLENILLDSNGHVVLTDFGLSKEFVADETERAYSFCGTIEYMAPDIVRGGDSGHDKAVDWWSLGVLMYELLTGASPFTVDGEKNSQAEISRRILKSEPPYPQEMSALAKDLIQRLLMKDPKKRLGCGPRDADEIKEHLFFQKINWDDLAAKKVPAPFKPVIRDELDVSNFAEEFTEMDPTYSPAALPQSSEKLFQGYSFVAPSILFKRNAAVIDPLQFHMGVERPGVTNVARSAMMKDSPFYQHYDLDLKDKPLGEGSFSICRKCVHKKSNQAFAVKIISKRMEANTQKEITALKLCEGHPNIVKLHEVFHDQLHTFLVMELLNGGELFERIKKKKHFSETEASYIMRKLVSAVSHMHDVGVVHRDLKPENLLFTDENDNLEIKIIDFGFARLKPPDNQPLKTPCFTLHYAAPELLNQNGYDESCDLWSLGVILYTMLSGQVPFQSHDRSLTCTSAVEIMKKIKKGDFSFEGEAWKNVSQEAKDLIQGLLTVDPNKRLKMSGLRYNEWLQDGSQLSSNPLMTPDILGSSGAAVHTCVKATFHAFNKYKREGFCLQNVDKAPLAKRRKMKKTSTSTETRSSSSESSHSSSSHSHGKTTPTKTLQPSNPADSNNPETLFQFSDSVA", "experiment": "ERF_FR_ENZ_hMSK1: Eurofins (ERF) Enzymatic Radiometric [Km ATP] KinaseProfiler LeadHunter Assay for human MSK1 (RPS6KA5) AGC Kinase", "procedure": "ERF_FR_ENZ_hMSK1 is a biochemical, single-readout assay that uses extracted gene-proteins in a cell-free assay. Measurements were taken 0.16 hour after chemical dosing in a 96-well plate. See MSK1 Human AGC Kinase Enzymatic Radiometric Assay [Km ATP], Cerep.ERF_FR_ENZ_hMSK1 is an assay component calculated from the ERF_FR_ENZ_hMSK1 assay. It is designed to measure enzyme activity using a type of enzyme reporter as detected by scintillation counting with radiometry technology.Data from the assay component ERF_FR_ENZ_hMSK1 was analyzed at the assay endpoint, ERF_FR_ENZ_hMSK1, in the positive analysis fitting direction relative to DMSO as the negative control and baseline of activity. Using a type of enzyme reporter, loss-of-signal activity can be used to understand changes in enzymatic activity as they relate to gene MSK1. To generalize the intended target to other relatable targets, this assay endpoint is annotated to the kinase intended target family, where the subfamily is serine/threonine kinase.\nMSK1 (h) is incubated with 8 mM MOPS pH 7.0, 0.2 mM EDTA, 30 uM […], 10 mM MgAcetate and [g- 33P]-ATP (specific activity and concentration as required). The reaction is initiated by the addition of the Mg/ATP mix. After incubation for 40 minutes at room temperature, the reaction is stopped by the addition of phosphoric acid to a concentration of 0.5%. […]", "values": [{"smiles": "O=C(/C=C/c1ccc(O)cc1)CC(=O)/C=C/c1ccc(O)cc1", "AC50": "5 µM (active)"}, {"smiles": "COc1cc(CCC(=O)CC(=O)CCc2ccc(O)c(OC)c2)ccc1O", "AC50": "2.12 µM (active)"}]}]}
